Screening data: PubChem BioAssay, National Center for Advancing Translational Sciences (NCATS)
In the library only some 3.1% were active in any assay of this set; here they are far more common.
EPAC1 agonist: validation of human EPAC1 agonists; 1% of 16,000 active; EPAC1 Rap1b BODIPY-GDP exchange, fluorescence; AID 1645883; Potency, µM, without a hit: max response, positive = active, usual class: activators; note: nearly all actives have a fitted effect of over 70% in size
EPAC2 ant val: validation of human EPAC2 antagonists | Q8WZA2 | EPAC2 Rap1B BODIPY-GDP exchange, fluorescence | Potency, µM (series often up to 112 µM), for the others: at the top dose activity, negative = inhibition, actives largely listed as inhibitors | 1.7% of 16,000 active;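 note: 100% = activation by cAMP agonist control; nearly all actives have a fitted effect of over 40% in size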
Target sequence (Q8WZA2 whole entry, looked up): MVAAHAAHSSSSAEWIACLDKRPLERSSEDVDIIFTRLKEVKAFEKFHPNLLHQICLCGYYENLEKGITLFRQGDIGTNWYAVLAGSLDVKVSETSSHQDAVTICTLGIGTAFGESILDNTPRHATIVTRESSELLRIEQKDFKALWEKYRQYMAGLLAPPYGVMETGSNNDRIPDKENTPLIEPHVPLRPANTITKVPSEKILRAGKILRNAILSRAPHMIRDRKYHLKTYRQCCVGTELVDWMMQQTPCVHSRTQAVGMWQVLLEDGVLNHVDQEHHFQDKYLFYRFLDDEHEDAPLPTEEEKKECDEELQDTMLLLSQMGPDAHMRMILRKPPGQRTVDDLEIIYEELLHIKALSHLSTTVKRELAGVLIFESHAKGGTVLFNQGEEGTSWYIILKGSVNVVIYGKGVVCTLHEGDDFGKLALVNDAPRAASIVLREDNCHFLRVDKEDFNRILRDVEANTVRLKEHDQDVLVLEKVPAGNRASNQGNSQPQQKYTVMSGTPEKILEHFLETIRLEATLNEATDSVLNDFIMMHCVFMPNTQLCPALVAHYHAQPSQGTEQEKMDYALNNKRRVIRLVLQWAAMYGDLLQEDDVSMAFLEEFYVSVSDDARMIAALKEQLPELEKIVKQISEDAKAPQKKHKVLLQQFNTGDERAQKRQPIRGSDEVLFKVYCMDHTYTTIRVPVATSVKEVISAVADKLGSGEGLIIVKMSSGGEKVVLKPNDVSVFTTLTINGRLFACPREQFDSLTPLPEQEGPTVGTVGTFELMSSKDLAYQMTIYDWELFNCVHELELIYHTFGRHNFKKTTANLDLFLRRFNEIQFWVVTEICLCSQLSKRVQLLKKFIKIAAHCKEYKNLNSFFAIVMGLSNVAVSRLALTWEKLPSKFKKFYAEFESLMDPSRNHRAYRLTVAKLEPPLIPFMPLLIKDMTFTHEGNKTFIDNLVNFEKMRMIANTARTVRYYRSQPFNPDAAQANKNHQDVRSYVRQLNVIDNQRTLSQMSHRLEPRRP
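Normalized against a 6.5 mM cAMP agonist control, compounds were tested on 100 nM EPAC2 exchanging Rap1B-bound BODIPY-GDP (250 nM) for 50 uM GDP. Fluorescence drop (ex 480, em 540 nm) was tracked at room temperature over 30 min at 5-min intervals.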
* marks the source's active call; other numbers are inactive results; i = inactive; u = inconclusive; ! = repeats disagree; [ ] = dose if it differs, or a comment. Calls come from the whole dose curve; as a rule, active = well fitted curve in the direction sought with a large enough effect; inconclusive = small, poorly fitted or top-dose-only effect, or another doubt; inactive = no such curve, though single readings can be large; an effect the other way counts as inactive or inconclusive. Unless noted, % is set by controls: 0 for no effect and ±100 for the full control effect; potency is the fitted concentration of half-maximal effect.

SMILES	EPAC1 agonist	EPAC2 ant val
COc1ccc2c(c1)CCc1cnc(-n3ncc(C(=O)N(C)CCc4ccccn4)c3C)nc1-2	-16%	-6%
COC(=O)c1c(C)cc(OC)cc1O	-32%	u
COCCn1c(=O)c(-c2cc(F)cc(F)c2)nc2cnc(Nc3cccc(OC)c3)nc21	89µM*	0%
Cc1cc(-c2ccnc(-n3ncc(C(=O)NCC4COCCO4)c3C3CC3)n2)c(C)s1 (stereo unspecified)	14%	-27%
COC(=O)N1CCC2(CCCN(c3cccc(-c4ccccc4)c3)C2)CC1	112µM*	-25%
O=c1c(-c2ccc(Cl)cc2)nc2cncnc2n1Cc1ccccc1	u	-28%
C=CC(C1=CC(=O)C(OC)=CC1=O)c1ccc(OC)cc1 (stereo unspecified)	-18%	u
Cc1oc(-c2cccc(NC(=O)c3ccccn3)c2)nc1CNC(=O)C#Cc1ccccc1	3%	-3%
COc1ccc(O)c(CN2CCC3(CCC(CNC(=O)C4CCCO4)O3)CC2)c1 (stereo unspecified)	-19%	-32%
O=C(C[n+]1cccc2cc(Cl)ccc21)c1ccc(Br)cc1	112µM*	-26%
COC(=O)[C@@H]1C[C@@H](NC(=O)c2ccc(C(F)(F)F)cc2)CN1Cc1cccc(O)c1	7%	-19%
Clc1ccc(C(Cn2ccnc2)OCc2c(Cl)cccc2Cl)c(Cl)c1 (stereo unspecified)	40µM*!	u
O=S(c1cc(Cl)cc(Cl)c1O)c1cc(Cl)cc(Cl)c1O	-3%	u
COc1ccccc1CNc1nc(-c2cccc(C#N)c2)nc2ccccc12	100µM*	-17%
CN(C)c1ccc(/C=C/c2ccnc3c(Cl)cccc23)cc1	112µM*	127%
CC(=O)Oc1ccc2c(c1)CCC1C2CC[C@]2(C)C(OC(C)=O)CCC12 (stereo partly specified)	u	-21%
COc1ccc(C(=O)N2CCC3(CC2)CN(c2cccc(-c4ccccc4)c2)C3)cc1	112µM*	-26%
c1ccc(-c2onc(-c3ccco3)c2-c2ccc3[nH]ccc3c2)cc1	112µM*	u
CCc1oc2ccccc2c1C(=O)c1cc(I)c(O)c(I)c1	-36%	63µM*
CCC1C(=O)NCCN1Cc1ccc2c(c1)CN(Cc1ccc(F)c(OC)c1)CCO2 (stereo unspecified)	0%	-5%
Cc1cc(C)n(-c2ccc(C(=O)N3CCc4c(cnc(C)c4CNC(=O)c4ccccc4F)C3)cc2)n1	-9%	-19%
O=c1cc(O)cc(/C=C/c2ccc(O)c(O)c2)o1	2%	-2%
Cc1ccc(F)cc1CNC(=O)c1sc2ncnc(NCC3CCCO3)c2c1C (stereo unspecified)	-5%	u
CCC(=O)O[C@@H]1CC(=O)O[C@H](C)C/C=C/C=C/[C@@H](O)[C@H](C)C[C@H](CC=O)[C@H](OC2O[C@H](C)[C@@H](O[C@H]3C[C@@](C)(O)[C@@H](OC(=O)CC)[C@H](C)O3)[C@H](N(C)C)[C@H]2O)[C@H]1OC (stereo partly specified)	10%	36%[29.6 µM]
CO/N=C(\C(=O)N[C@@H]1C(=O)N2C(C(=O)O)=C(CSC(=O)c3ccco3)CS[C@H]12)c1csc(N)n1	-8%	3%
SMILES	EPAC1 agonist	EPAC2 ant val
Cc1c(C(=O)NCC2COCCO2)cnn1-c1ncc2c(n1)-c1ccccc1CC2 (stereo unspecified)	-6%	-2%
CN(C)c1ccc(/C=C/c2cc(N(C)C)nc3ccccc23)cc1	-15%	u
Cc1cc[n+](C2CCCCC2)c2ccccc12	u	-11%
COc1ccc(CN2CCCC(n3cc(C(=O)N4CCCCC4)nn3)C2)c(OC)c1C (stereo unspecified)	6%	-2%
O=C(CN1Cc2ccccc2OC(c2ccsc2)C1)N1CCN(Cc2ccc3c(c2)OCO3)CC1 (stereo unspecified)	8%	56µM*
Cc1ccc(CNc2nc(C)c(-c3ccn(CCN4CCOCC4)n3)s2)o1	9%	5%
COc1ccccc1CNc1nc(-c2cccc(NS(C)(=O)=O)c2)nc2ccccc12	100µM*	-22%
CCCCOc1ccc(CC(=O)NO)cc1	u	-10%[56.6 µM]
C=C[C@]1(C)C[C@@H](OC(=O)CSC(C)(C)CNC(=O)[C@H](N)C(C)C)[C@]2(C)[C@H](C)CC[C@]3(CCC(=O)[C@H]32)[C@@H](C)[C@@H]1O	-6%	-25%
COC(=O)c1c(OC)cc2c(c1C)Oc1c(Cl)c(OC(C)=O)c(Cl)c(C)c1C(=O)O2	-25%	11µM*
CCCCCCC[n+]1ccc(/C=C/c2c[nH]c3ccccc23)cc1	100µM*	226%
Cc1c(C(=O)N2CC3CCC2C3)sc2ncnc(NCCc3c[nH]c4ccccc34)c12 (stereo unspecified)	3%	-13%
Cc1ccc2[nH]nc(C(=O)N3CCOc4ccc(CN5CCc6sccc6C5)cc4C3)c2c1	-7%	-23%
COc1ccc(SC[C@H](C)CN2CC[C@H](C)CCC2=O)cc1	3%	50µM*
COc1ccc(C(Cl)=C(c2ccc(OC)cc2)c2ccc(OC)cc2)cc1	u	3.2µM*!
COc1cccc(-c2nc3cc(SC)ccc3cc2CN(C(=O)c2csc(C)n2)C2CC2)c1	-2%	16µM*
COc1ccccc1C(=O)N[C@@H]1c2ccccc2C2(CCN(Cc3ccc4c(c3)OCO4)CC2)[C@H]1O	-2%	u
COCC(=O)N1CCC2(CCCN(c3ccc(-c4ccccc4)cc3)C2)CC1	-7%	-10%
O=C(c1cnccn1)N1CCC2(CCCN(C(c3ccccc3)c3ccccc3)C2)CC1	-34%	u
COc1ccc(C(=O)N2CCC3(CCCN(c4cccc(-c5ccccc5)c4)C3)CC2)cc1	100µM*	-9%
CCN1CCCC1CNC(=O)c1cnn(-c2nccc(-c3ccco3)n2)c1C1CC1 (stereo unspecified)	-6%	12%
COc1ccc2c(c1)CCc1cnc(-n3ncc(C(=O)NCCCc4ccncc4)c3C)nc1-2	-8%	-15%
CCC(C)[C@H]1COCCS(=O)(=O)N1Cc1ccc(Br)cc1 (stereo partly specified)	-124%	10µM*
NCCC[C@H](N)CC(=O)N[C@H]1CNC(=O)[C@H]([C@H]2C[C@H](O)N=C(N)N2)NC(=O)C(=CNC(N)=O)NC(=O)[C@H](CO)NC(=O)[C@H](CO)NC1=O	3%	-3%[29.6 µM]
OC1(c2cccnc2)CCN(Cc2ccc3c(c2)CN(Cc2cccc4nccnc24)CCO3)CC1	1%	-26%
SMILES	EPAC1 agonist	EPAC2 ant val
CN(C)C(=O)c1ccc(-c2nc(N(C)Cc3ccco3)c3ccccc3n2)cc1	u	-21%
Nc1ccc(O)cc1	8%	u
COC(=O)C1CCN(Cc2ccc3c(c2)CN(C(=O)c2cc4cc(F)ccc4[nH]2)CCO3)CC1	7%	u
CC1=C(C(=O)OC(C)C)C(c2cccc([N+](=O)[O-])c2)C(C(=O)OC2CN(C(c3ccccc3)c3ccccc3)C2)=C(N)N1 (stereo unspecified)	100µM*	1%
O=S(=O)(O)c1cc(I)c(O)c2ncccc12	13%	18%
COc1ccc2c(c1)OCC(Cc1ccc(OC)c(OC)c1)C2=O (stereo unspecified)	u	45µM*
Cc1cnc(C)c(-c2cccc3c2OC(CNC(=O)C[C@@H]2C[C@@H](C)NC(=S)N2)C3)n1 (stereo partly specified)	6%	-27%
CCOC(=O)C1=C(C)NC(C)=C(C(=O)OC)[C@H]1c1cccc([N+](=O)[O-])c1	15%	18µM*
COCCn1c(=O)c(CCc2ccccc2)nc2cnc(Nc3cccc(OC)c3)nc21	112µM*	-30%
CC(c1ccc(N(C)C)cc1)c1ccnc2ccccc12 (stereo unspecified)	112µM*	-13%
CCC(C)C(=O)OC1CC(C)C=C2C=CC(C)C(CCC3CC(O)CC(=O)O3)C21 (stereo unspecified)	-16%	2%
Cc1cc2c(c(-c3ccc4nc(C)ccc4c3)c1)OC(CNC(=O)Cc1ccn(C)c1)C2 (stereo unspecified)	11%	u
Cc1ccc(-c2ccnc(-n3ncc(C(=O)N(C)CC4CCCN(C)C4)c3C)n2)o1 (stereo unspecified)	-9%	u
Cc1c(C(=O)NCC(C)(C)N2CCOCC2)cnn1-c1ncc2c(n1)-c1ccccc1CC2	16%	u
Cc1cc(C)c2c(C)ccnc2c1	26%	-4%
